From the supplement of paper PMC10849652
The full data set covers some 8,800 targets. This sample favours those with a hit. About 0.5% of all pairs of compound and target were hits.

Each target was assayed with COc1cc2ncnc(Nc3ccc(F)c(Cl)c3)c2cc1OCCCN1CCOCC1 [gefitinib] (assay: log2 fold change, soluble protein after heating vs DMSO (PISA); higher = thermal stabilisation; K562 lysate, 10 uM; active = over 0.2 and 3.5 SD of the protein, either way, in both replicates (recomputed)).
Procedure, shortened: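 Thermal stability, expressed as log-two fold change relative to solvent controls, is given from duplicates. Crude K562 extract in PBS pH 7.4 with 1 mM MgCl2, at 1 mg/mL protein, was treated with 10 μM compound for 30 min and heated in aliquots for 3 min across 48°C-58°C. After pooling, adjustment to 0.5% NP-40 at 4°C and centrifugation at 21,000xg for 90 min, supernatant protein was measured by TMTpro 16plex LC-MS/MS with channel sums equalised.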

Sequence of UniProt P30307 (P30307 whole entry, looked up): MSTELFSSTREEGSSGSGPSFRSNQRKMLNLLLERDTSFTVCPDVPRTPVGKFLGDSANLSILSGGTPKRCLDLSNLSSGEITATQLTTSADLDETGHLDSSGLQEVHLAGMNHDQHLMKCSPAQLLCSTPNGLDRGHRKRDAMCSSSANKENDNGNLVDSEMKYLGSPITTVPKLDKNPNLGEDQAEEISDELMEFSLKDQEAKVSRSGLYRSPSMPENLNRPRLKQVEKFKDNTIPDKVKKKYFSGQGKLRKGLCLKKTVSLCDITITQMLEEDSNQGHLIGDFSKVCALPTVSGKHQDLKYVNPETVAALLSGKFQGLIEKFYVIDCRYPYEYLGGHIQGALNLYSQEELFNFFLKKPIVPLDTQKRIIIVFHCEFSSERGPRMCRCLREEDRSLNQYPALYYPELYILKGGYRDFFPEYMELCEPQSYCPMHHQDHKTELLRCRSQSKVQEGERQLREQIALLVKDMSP
Sequence of UniProt P49918 (P49918 whole entry, looked up): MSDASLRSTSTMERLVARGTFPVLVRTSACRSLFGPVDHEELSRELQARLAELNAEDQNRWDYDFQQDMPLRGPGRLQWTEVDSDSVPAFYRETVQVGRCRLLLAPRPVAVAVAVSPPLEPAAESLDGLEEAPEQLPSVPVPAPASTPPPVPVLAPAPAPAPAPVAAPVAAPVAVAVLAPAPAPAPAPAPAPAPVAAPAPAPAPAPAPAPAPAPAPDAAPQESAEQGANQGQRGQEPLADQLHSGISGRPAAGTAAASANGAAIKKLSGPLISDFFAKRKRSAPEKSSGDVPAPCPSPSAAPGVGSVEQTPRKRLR
Sequence of UniProt P15056 (P15056 whole entry, looked up): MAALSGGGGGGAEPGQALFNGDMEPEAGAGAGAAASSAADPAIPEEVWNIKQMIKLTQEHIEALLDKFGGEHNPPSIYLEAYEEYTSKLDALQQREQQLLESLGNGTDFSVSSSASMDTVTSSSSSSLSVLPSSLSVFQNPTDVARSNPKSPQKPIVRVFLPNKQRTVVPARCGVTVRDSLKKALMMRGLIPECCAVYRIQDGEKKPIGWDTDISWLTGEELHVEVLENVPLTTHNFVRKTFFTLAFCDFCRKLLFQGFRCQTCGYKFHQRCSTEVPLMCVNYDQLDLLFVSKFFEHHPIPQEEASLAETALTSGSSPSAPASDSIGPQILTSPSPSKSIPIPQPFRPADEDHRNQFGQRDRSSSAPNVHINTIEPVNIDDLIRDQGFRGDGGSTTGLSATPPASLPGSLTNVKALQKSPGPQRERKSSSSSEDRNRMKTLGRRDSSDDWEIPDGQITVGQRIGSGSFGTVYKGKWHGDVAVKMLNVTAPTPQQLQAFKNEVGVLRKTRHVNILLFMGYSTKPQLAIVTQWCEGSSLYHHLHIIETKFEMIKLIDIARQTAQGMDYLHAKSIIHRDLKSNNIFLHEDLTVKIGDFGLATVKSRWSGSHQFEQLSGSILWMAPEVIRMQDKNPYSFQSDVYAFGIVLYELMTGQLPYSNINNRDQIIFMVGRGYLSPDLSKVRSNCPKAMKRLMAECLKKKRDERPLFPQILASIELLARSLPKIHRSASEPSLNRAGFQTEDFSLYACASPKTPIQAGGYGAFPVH
Sequence of UniProt P21953 (P21953 whole entry, looked up): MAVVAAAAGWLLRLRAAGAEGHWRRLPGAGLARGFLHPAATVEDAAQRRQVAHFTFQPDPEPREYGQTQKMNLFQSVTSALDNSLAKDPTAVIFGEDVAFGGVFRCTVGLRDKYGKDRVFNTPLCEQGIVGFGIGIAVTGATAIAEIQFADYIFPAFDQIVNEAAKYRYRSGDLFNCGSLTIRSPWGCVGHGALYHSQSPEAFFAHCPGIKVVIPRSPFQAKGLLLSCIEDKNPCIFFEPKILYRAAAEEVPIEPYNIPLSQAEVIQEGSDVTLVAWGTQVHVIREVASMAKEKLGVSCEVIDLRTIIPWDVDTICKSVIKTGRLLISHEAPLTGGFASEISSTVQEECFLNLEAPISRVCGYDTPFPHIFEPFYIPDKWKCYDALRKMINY
Sequence of UniProt O00311 (O00311 whole entry, looked up): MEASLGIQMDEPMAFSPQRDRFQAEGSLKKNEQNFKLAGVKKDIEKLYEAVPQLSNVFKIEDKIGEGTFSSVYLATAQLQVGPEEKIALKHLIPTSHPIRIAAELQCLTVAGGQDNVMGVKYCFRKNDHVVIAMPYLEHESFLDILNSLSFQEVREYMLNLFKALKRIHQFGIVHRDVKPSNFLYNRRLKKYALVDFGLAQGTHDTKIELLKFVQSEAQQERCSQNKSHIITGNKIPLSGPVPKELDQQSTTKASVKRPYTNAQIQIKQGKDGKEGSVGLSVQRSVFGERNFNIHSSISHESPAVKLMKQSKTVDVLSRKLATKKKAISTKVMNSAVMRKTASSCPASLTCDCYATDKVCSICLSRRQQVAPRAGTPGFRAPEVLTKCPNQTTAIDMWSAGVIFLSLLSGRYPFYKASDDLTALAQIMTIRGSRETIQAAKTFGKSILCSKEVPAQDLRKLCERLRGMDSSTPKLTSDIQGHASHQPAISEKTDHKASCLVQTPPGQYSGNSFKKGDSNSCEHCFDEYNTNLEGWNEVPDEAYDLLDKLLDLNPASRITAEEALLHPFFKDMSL
Sequence of UniProt Q00535 (Q00535 whole entry, looked up): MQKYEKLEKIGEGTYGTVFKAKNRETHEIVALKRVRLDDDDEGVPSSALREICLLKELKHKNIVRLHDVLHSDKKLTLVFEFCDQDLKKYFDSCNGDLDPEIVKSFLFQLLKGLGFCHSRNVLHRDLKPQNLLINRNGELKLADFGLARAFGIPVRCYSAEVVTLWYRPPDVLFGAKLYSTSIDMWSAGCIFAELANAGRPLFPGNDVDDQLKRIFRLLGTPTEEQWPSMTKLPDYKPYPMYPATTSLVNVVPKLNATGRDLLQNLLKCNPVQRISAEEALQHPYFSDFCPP
Sequence of UniProt Q8N4J0 (Q8N4J0 whole entry, looked up): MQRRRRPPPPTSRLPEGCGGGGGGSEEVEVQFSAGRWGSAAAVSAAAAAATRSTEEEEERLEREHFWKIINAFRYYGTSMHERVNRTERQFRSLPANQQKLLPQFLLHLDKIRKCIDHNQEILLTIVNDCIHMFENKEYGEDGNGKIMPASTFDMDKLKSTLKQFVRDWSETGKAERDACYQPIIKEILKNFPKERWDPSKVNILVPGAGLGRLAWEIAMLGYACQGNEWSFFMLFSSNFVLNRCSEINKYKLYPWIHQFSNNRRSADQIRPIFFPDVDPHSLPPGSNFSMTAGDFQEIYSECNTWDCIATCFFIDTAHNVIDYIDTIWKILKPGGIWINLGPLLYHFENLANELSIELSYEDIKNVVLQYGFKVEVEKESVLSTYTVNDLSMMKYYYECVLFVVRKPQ
Sequence of UniProt P33681 (P33681 whole entry, looked up): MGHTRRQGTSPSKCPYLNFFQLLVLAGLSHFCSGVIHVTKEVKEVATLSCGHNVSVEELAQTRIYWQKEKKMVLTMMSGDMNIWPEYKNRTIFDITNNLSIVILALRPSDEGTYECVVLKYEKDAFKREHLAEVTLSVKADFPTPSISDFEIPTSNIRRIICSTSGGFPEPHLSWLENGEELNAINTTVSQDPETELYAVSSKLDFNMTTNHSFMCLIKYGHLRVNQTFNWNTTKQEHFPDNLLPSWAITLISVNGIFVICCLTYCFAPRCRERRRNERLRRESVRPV
Sequence of UniProt Q9UL45 (Q9UL45 whole entry, looked up): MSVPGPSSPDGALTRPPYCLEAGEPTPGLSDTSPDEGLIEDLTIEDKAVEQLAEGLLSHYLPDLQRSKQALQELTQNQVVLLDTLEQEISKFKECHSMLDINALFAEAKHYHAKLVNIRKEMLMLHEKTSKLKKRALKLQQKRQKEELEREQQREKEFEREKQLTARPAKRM
Sequence of UniProt P14635 (P14635 whole entry, looked up): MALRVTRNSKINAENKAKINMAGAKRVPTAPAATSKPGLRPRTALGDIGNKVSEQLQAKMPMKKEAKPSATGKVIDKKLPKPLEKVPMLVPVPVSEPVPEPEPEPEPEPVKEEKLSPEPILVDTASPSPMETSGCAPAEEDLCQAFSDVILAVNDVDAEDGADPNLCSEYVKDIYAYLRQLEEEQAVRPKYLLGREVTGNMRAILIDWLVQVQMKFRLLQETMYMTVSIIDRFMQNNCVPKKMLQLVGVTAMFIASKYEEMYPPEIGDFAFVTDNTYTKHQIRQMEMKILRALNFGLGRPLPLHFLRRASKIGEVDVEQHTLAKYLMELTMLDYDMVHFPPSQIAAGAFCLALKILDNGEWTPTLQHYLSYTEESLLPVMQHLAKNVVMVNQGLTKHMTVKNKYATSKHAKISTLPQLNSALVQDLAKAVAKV
Sequence of UniProt Q6P4E1 (Q6P4E1 whole entry, looked up): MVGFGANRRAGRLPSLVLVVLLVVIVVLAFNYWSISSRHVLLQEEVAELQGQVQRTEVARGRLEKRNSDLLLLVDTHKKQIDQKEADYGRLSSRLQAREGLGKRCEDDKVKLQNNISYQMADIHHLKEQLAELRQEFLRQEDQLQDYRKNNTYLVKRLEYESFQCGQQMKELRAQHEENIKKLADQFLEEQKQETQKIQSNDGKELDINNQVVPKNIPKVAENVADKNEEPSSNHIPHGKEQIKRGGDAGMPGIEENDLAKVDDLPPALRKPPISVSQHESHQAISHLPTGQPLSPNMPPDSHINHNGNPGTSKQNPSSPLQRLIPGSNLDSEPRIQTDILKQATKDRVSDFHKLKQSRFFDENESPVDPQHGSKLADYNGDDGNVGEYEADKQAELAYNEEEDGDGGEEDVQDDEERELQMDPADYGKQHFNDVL
Sequence of UniProt P04632 (P04632 whole entry, looked up): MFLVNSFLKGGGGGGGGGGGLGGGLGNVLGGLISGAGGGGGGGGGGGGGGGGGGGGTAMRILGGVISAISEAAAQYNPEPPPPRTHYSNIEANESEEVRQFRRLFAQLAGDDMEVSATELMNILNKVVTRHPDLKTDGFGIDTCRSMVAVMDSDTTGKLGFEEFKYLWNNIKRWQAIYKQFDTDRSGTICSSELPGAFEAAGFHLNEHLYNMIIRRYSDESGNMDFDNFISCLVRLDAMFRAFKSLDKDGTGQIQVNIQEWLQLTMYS
Sequence of UniProt A8MTT3 (A8MTT3 whole entry, looked up): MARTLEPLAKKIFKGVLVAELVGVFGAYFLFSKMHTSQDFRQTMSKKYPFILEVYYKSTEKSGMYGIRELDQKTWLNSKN

log2 fold change, inactive:
CEBPZOS (UniProt A8MTT3) 0.006
CDKN1C (UniProt P49918) -0.136
BCKDHB (UniProt P21953) -0.024
CD80 (UniProt P33681) -0.001
BNIP1 (UniProt Q12981) -0.018
CCNK isoform 4 (UniProt O75909) 0.046
CBX5 (UniProt P45973) 0.009
C18orf32 (UniProt Q8TCD1) -0.249
BRD2 isoform 2 (UniProt P25440) -0.009
CDK5 (UniProt Q00535) -0.027
CEP120 (UniProt Q8N960) 0.119
BLOC1S6 (UniProt Q9UL45) 0.047
BMS1 (UniProt Q14692) -0.042
ATR (UniProt Q13535) 0.052
CARNMT1 (UniProt Q8N4J0) 0.009
CDC7 (UniProt O00311) -0.036
CARD11 (UniProt Q9BXL7) 0.014
BRAF (UniProt P15056) 0.045
BRD4 (UniProt O60885) 0.034
CAPNS1 (UniProt P04632) -0.062
CDC25C (UniProt P30307) -0.069
CASC4 (UniProt Q6P4E1) 0.086
CCNB1 (UniProt P14635) -0.024
